Source: PubChem BioAssay (National Center for Advancing Translational Sciences (NCATS))
Sfp inh – inhibitors of Bacillus subtilis Sfp phosphopantetheinyl transferase; Q9F4F7; Biochemical Sfp PPTase activity, qHTS; Potency, µM, without a hit: largest response in the series, negative = inhibition, usual class: inhibitors; 3.5% of 310,000 active;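 further: the enzyme is Sfp with the accession as filed and its product quenches rhodamine fluorescence; potency means the concentration at half of the fitted maximal effect; 0% = enzyme reaction without inhibitor and -100% = no enzyme wells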
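After 15 min at room temperature with compound, 15 nM Sfp received 5 uM rhodamine-CoA plus 12.5 uM BHQ-2-ybbR (50 mM Hepes pH 7.6, 10 mM MgCl2). Rate came from the fluorescence difference over 30 min, ex 525/em 598 nm.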
Tau fibril ThT – inhibitors of human tau fibril formation, thioflavin T binding; P10636; recombinant tau K18 P301L, heparin-induced fibrillization, ThT fluorescence; Potency, µM (doses to about 57.4 µM), for inactives: at the top dose activity, negative = inhibition, hits mostly inhibitors; 2.1% of 270,000 active; AID 1460; further: potency means the concentration at half of the fitted maximal effect; nearly all actives have a fitted effect of over 55% in size
Target sequence (P10636 561-689 P618L limits assumed): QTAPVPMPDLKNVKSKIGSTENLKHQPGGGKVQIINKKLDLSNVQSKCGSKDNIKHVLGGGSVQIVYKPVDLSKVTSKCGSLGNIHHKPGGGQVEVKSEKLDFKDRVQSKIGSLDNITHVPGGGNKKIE
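Aggregation was driven by heparin (20 uM final) acting on recombinant tau […] bearing P301L in 100 mM sodium acetate pH 7; fibrils were detected with Thioflavin T.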
Coupling enz – coupling enzyme interference in Giardia aldolase counter-screen; activity change, negative = inhibition, % at 58.2 µM, hits read low; 0.67% of 290,000 active; coupling enzyme system counterscreen, AmpLite Red fluorescence; in the data active means activity change below about -30%
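Final compound at 57.5 uM, incubated 10 min at RT with coupling enzyme reagent (glyceraldehyde-3-phosphate), then 20 min with substrate and AmpLite Red detection. Fluorescence read at 525/598 nm; tests interference with the coupling assay, not aldolase inhibition.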
Tau fibril FP – blocks human tau fibril formation measured by polarization; 0.39% of 280,000 active; K18 P301L tau heparin fibrillization, Alexa594 FP, 6 h; Potency, µM (titrated, usually from 57.7 µM), inactives show at the top dose activity, negative = inhibition, usual class: inhibitors; AID 1468; P10636; further: potency means the concentration at half of the fitted maximal effect; nearly all actives have a fitted effect of over 55% in size
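Human K18 P301L fragment (15 uM unlabeled plus 0.24 uM Alexa 594-labeled) in 100 mM sodium acetate pH 7 with compound, aggregation induced by 20 uM heparin for 6 hr at 37 C. ThT (30 uM) added for 1 hr, then Alexa 594 FP read.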
Tau fluor cs – counter-screen for tau fibril formation inhibitors | tau K18 P301L (four-repeat tau fragment) Alexa594 fluorescence, heparin fibrillization | Potency, µM (series often up to 57.7 µM), for inactives: at the highest dose activity change, negative = decrease | 0.93% of 280,000 active | AID 1463; further: potency means the concentration at half of the fitted maximal effect; nearly all actives have a fitted effect of over 55% in size
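Human K18 P301L tau (15 uM unlabeled plus 0.24 uM Alexa 594-labeled, final) in 100 mM sodium acetate pH 7 was mixed with compound and 20 uM heparin and incubated 6 hr at 37 C.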
The depositor's hits bear a star; ? = inconclusive; / = not tested or not shown; [ ] = dose if it differs, or a comment. Shown are actives, neighbours in structure and some others; about 5.2% of the full set was active somewhere. Unless noted, the call rests on the fitted dose curve; in most records, active means well fitted curve in the direction sought with a large enough effect; inconclusive means small, poorly fitted or top-dose-only effect, or another doubt; inactive means no such curve, though single readings can be large; an effect the other way counts as inactive or inconclusive. Unless noted, on the % scale 0 is the no-effect control and ±100 the full control effect.

SMILES	Sfp inh	Tau fibril ThT	Coupling enz	Tau fibril FP	Tau fluor cs
COC(=O)Nc1ccc([N+](=O)[O-])cc1OC	15.5%	-0.5%	0.9	-5.8%	-2.7%
NC(=NCCc1c[nH]c2ccccc12)NS(=O)(=O)c1ccc2ccccc2c1	-17.2%	3.4%	-36.4*	4.1%	-1.1%
Cc1ccc(C)c(-n2c(-c3cccnc3)n[nH]c2=S)c1	-22.4%	-2.9%	4.6	-2.5%	-1.4%
CCCSc1cc(NCCOC(=O)CCC)c([N+](=O)[O-])c2nonc12	-17.6%	?	-2.8	9.1%	?
CC(C)C[C@H](NC(=O)[C@@H]1CCCN1C(=O)[C@H](Cc1ccccc1)NC(=O)[C@H](C)NC(=O)[C@H](CCC(=O)O)NC(=O)[C@H](C)NC(=O)[C@H](CO)NC(=O)[C@H](CCC(=O)O)NC(=O)[C@H](CC(=O)O)NC(=O)[C@H](CCC(=O)O)NC(=O)[C@H](C)NC(=O)CNC(=O)[C@H](CC(N)=O)NC(=O)[C@@H]1CCCN1C(=O)[C@H](Cc1ccc(O)cc1)NC(=O)[C@@H](NC(=O)[C@H](CCCCN)NC(=O)[C@@H](NC(=O)[C@@H]1CCCN1C(=O)[C@@H](N)CCCNC(=N)N)C(C)C)C(C)C)C(=O)N[C@@H](CCC(=O)O)C(=O)N[C@@H](Cc1ccccc1)C(=O)O	4.9%	/	1.5	/	/
COc1ccc(CC(=O)NCC(c2cccs2)S(=O)(=O)c2ccc(Cl)cc2)cc1 (stereo not drawn)	/	-7.1%	/	-7.6%	-13.2%
Cc1ccccc1/C=C1\SC(=S)N(/N=C/c2cc([N+](=O)[O-])ccc2O)C1=O	-13.6%	25.1µM*	4.4	-12.9%	?
Cc1ccc(-c2cc3ncc(C(=O)c4cc([N+](=O)[O-])ccc4O)cn3n2)cc1	/	10µM*	/	2.8%	-29.1%
CCOC(=O)c1ccc(NC(=O)CSc2ncc(S(=O)(=O)c3ccc(C)c(Cl)c3)c(=O)[nH]2)cc1	/	0.5%	/	3.9%	-1.7%
Cc1ccccc1-c1cncnc1NCCN1CCOCC1	-28.3%	-5.7%	1.9	-11.3%	-0.6%
COc1ccc(N2CCN(C(CNC(=O)C(=O)NCc3ccc(C)cc3)c3cccnc3)CC2)cc1 (stereo not drawn)	/	-10.4%	/	1.1%	-11.2%
Nn1c(Cc2ccccc2)n[nH]c1=S	8.8%	-10.5%	-8.9	-5.5%[2.34 µM]	-5.8%[2.34 µM]
COC(=O)c1cnn(C(=O)c2ccccc2Br)c1N	12.0%	-2.6%	-37.4*	5.4%	-1.7%
CCOC(=O)[C@@H](N)CS	28.2µM*	/	/	/	/
Cc1oc2ccc(O)c(CN(C)Cc3ccccc3)c2c1C(=O)Nc1cccc(Cl)c1C	/	?	/	0.0%	?
COc1cc(/C=C2\C(=O)ON=C2c2ccccc2)cc(Br)c1O	?	/	-1.5	/	/
O=C(Cc1csc2ccccc12)NCc1cccc(Br)c1	/	-7.7%	/	?	-22.4%
O=C(CSc1ccc(-c2cccs2)nn1)Nc1cccc(F)c1	/	-15.6%	/	?	?
COc1cccc(-c2noc(Cn3nc(C)c([N+](=O)[O-])c3C)n2)c1	35.5µM*	-3.0%	-1.7	-0.6%	-6.3%
CCOC(=O)COc1ccc(C(=O)c2ccccc2)c(O)c1	-11.8%	-7.0%	-1.3	6.4%	-7.6%
CN(Cc1ccco1)C(=O)c1ccc2c(c1)N(Cc1ccccc1F)C(=O)c1ccccc1S2	/	-10.1%	/	3.3%	-11.4%
CCOC(=O)c1nnc(-c2ccc(C)cc2)nc1Sc1ccccc1Cl	2.5%	?	-10.0	-6.9%	-12.5%
CCc1nc(SCC(=O)NCCc2ccccc2)c2oc3ccccc3c2n1	-8.2%	-6.8%	2.1	1.7%	0.1%
COc1ccc(NC(=O)N/C=C/c2ccco2)cc1	50.1µM*	?	-3.3	-13.5%	-28.1%
CCCCNC(=O)c1ccc(NS(=O)(=O)c2ccc3[nH]c(=O)[nH]c3c2)cc1	-10.3%	/	/	/	/
SMILES	Sfp inh	Tau fibril ThT	Coupling enz	Tau fibril FP	Tau fluor cs
O=C1c2ccccc2-c2onc3c(Br)cc(NC4CCCCC4)c1c23	/	11.2µM*	/	?	-11.9%
COc1ccc(/C=C/C(=O)c2ccc3ccccc3c2O)cc1CN1CCOCC1	?	15.8µM*	-2.8	-15.5%	-22.8%
COC(=O)C1=C(O)/C(=C\c2ccc(CNC(=O)C(=O)Nc3ccc(C)cc3)o2)N=C1C	12.6µM*	?	4.9	-7.4%	-11.5%
c1ccc(Cc2nnc3sc(C4COc5ccccc5O4)nn23)cc1 (stereo not drawn)	?	?	-2.4	-3.5%	-8.8%
Cc1cccc(C)c1NC(=O)Cn1nnc(C(=O)Nc2c(C)cccc2C)c1N	/	-10.7%	/	?	-15.5%
CCOC(=O)CSC1=C(C#N)C(c2ccccc2)C(C(C)=O)=C(C)N1 (stereo not drawn)	79.4µM*	-3.8%	-8.2	-2.7%	-5.7%
O=C(CSc1nc2ccccc2s1)NNC(=S)Nc1ccc(Br)cc1	14.1%	?	/	2.4%	?
COc1ccc(CNC(=O)Cn2c(SCC(=O)N(C)c3ccccc3)nc3ccccc32)cc1	/	1.3%	/	3.7%	-2.4%
O=C(OCc1ccccc1)c1cn(-c2ccccc2)nc1-c1ccncc1	89.1µM*	-8.6%	0.1	-0.8%	-12.7%
COc1ccccc1NC(=O)N1CC(=O)Nc2sc3c(c2C1c1ccccc1)CCCC3 (stereo not drawn)	/	-4.9%	/	10.0%	3.4%
Cc1ccc(-c2cc(C(=O)N3CC(C)CC(C)C3)c3ccccc3n2)o1 (stereo not drawn)	22.4µM*	/	5.6	/	/
CCOC(=O)c1c(-c2ccccc2)csc1NC(=O)C(C)NCCCN1CCOCC1 (stereo not drawn)	39.8µM*	-16.2%	-5.8	9.3%	-5.8%
Cc1ccc(/C=C/C(=O)c2ccc(C)cc2)cc1	-2.7%	?	0.7	6.4%	-2.2%
COc1ccc(C(=O)N/N=C/c2sc3ccccc3c2O)cc1	4.1%	1.78µM*	2.0	-0.1%	?
CCCCOc1ccc(C(=O)NNC(=O)C2C3C=CC(C3)C2C(=O)O)cc1 (stereo not drawn)	44.7µM*	/	/	/	/
N[C@@H](Cn1ccc(=O)n(Cc2ccccc2C(=O)O)c1=O)C(=O)O	56.2µM*	-4.6%	0.4	0.2%	-2.7%
C[C@@H](O)[C@@H]1C(=O)N2C(C(=O)O)=C([C@H]3CCCO3)S[C@H]12	79.4µM*	/	/	/	/
CN(C)c1ccc(CN(Cc2ccco2)C(=O)COc2ccc(F)cc2)cc1	/	?	/	4.7%	?
O=C(/C=C/c1ccc(F)cc1)NC(=S)N1CCCCC1c1cccnc1 (stereo not drawn)	50.1µM*	?	6.1	-1.2%	-20.0%
CCOc1ccc(N2C(=O)CC(Sc3ccccc3C(=O)O)C2=O)c([N+](=O)[O-])c1 (stereo not drawn)	12.6µM*	?	5.6	-2.8%	-26.5%
COCCNCC(=O)Nc1ccc(C)c(S(=O)(=O)N2CCCCC2)c1	-7.6%	-6.9%	-0.9	-7.4%	-14.1%
CCOC(=O)CNC(=S)n1cnc(N)n1	17.8µM*	-13.0%	2.9	-1.2%	-1.6%
Cc1cccc(C(=O)N/N=C/c2ccc[nH]2)c1	9.4%	?	-15.0	3.5%	-10.5%
CCOC(=O)c1ccc(N2CCN(c3cc(Cl)ccc3C)CC2)c(NC(=O)Nc2cccc(OC)c2)c1	/	-13.2%	/	?	?
CC(C)(C)c1ccc(C(=O)Nc2nnc3n2CCS3)cc1	/	-0.9%	/	0.9%	-0.3%
